Only a selection was taken, and hits are over-represented in it overall.
mHTT CaM bind = disrupts binding of mutant huntingtin to calmodulin; inhibition, % at 15 µM; P42858; AlphaScreen His-mHTT/GST-CaM binding, luminescence; hit rate 3.6% among 190,000; AID 1671202
Target sequence (P42858 whole entry, looked up, change not shown): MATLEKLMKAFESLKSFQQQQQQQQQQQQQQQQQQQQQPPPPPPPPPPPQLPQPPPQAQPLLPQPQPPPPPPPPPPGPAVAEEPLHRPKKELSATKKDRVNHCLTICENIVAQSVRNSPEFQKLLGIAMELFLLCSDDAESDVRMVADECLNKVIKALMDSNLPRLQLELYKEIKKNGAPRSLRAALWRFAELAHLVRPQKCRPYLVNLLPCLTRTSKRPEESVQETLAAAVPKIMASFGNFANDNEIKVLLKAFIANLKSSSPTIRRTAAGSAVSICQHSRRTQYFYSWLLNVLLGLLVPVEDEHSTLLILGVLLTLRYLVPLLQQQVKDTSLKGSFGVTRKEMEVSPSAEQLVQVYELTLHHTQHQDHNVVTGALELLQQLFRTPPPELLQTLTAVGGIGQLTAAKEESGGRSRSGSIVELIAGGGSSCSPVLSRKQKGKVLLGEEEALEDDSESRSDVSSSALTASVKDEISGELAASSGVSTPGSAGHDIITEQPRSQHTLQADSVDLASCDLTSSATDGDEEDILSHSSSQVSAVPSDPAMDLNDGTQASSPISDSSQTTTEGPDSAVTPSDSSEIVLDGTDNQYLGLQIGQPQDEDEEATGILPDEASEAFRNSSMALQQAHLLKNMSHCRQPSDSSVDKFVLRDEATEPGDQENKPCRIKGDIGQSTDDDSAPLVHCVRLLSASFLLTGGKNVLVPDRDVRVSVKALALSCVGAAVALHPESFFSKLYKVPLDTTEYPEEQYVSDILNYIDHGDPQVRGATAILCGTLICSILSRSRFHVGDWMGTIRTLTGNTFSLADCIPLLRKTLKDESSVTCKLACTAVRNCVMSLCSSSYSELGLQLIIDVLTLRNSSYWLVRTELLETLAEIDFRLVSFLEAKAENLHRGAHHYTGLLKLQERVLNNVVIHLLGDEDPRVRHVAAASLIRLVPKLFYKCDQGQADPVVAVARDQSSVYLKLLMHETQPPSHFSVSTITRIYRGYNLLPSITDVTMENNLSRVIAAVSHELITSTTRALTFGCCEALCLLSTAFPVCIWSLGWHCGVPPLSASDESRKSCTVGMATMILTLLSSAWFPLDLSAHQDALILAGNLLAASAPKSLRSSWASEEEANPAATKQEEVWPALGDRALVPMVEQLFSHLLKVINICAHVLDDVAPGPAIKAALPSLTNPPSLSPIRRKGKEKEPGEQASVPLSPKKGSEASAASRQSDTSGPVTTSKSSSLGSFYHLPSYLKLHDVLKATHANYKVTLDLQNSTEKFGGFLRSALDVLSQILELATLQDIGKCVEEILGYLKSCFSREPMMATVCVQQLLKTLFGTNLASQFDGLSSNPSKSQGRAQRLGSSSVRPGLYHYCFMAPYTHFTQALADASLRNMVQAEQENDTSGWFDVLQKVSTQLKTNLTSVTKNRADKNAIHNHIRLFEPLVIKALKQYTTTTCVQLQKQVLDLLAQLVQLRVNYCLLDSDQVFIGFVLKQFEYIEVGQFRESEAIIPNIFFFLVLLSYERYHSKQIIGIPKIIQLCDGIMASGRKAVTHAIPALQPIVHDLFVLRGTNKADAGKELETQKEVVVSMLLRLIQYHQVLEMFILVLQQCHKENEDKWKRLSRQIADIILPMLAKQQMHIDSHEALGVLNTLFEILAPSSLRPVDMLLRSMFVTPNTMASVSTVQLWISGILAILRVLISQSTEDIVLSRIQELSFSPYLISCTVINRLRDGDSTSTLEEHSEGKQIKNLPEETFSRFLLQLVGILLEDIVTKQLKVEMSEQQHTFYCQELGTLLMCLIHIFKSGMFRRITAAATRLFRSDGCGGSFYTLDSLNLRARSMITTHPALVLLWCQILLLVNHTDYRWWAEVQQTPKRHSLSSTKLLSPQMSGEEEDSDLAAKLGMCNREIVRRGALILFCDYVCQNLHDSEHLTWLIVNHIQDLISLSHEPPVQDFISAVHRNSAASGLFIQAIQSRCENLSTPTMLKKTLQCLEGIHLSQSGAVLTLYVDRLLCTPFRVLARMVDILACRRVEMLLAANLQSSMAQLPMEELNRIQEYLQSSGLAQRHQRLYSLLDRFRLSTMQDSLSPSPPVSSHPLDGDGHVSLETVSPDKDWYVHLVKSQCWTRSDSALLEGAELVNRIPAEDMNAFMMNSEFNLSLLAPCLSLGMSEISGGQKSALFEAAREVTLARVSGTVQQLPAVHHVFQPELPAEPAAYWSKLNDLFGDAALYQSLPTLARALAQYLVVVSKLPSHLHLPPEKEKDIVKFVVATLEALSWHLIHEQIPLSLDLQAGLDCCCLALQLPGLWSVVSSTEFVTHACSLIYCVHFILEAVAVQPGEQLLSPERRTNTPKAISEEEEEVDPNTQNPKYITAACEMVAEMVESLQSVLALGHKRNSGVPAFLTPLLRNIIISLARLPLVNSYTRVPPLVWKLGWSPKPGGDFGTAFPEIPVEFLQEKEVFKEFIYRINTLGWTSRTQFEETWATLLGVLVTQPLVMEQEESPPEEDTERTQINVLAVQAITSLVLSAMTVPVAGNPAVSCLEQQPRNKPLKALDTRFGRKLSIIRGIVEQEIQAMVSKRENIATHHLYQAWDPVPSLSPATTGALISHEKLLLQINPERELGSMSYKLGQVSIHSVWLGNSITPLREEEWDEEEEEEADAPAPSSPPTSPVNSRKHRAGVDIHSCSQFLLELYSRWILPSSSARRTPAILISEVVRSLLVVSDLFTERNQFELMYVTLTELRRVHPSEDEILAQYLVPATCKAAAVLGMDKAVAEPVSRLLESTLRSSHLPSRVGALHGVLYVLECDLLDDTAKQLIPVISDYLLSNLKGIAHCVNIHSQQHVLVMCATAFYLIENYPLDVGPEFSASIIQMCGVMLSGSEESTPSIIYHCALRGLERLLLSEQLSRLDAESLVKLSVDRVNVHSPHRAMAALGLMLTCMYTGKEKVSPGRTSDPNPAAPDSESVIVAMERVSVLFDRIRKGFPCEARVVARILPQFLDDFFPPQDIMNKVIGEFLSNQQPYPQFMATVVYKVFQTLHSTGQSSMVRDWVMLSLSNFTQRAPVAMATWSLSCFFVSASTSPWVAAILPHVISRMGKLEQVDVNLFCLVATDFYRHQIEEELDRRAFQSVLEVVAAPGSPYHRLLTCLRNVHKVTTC
Pf apPOL block = Pf-apPOL DNA polymerase inhibition; inhibition, % at 10 µM; hit rate 0.25% among 210,000; Recombinant Pf-apPOL, molecular beacon fluorescence, 1.5 h
Numbers stand for hits; n = inactive; x = not tested or not shown; ! = a repeat was not active. Rule as the data show it: active = inhibition above about 50%; inactive = the rest.

SMILES | mHTT CaM bind | Pf apPOL block
Cc1ccc(NC(=O)N2CCC(N3CCN(Cc4ccccc4)C3=O)CC2)cc1C | n | n
CC(=O)N1CCN(c2nc3c(s2)CC(C(=O)Nc2ccc(F)c(F)c2)CC3)CC1 (stereo unspecified) | n | n
COc1cc(C(=O)O)c(C2Oc3ccccc3C3CC(c4ccccc4)=NN32)cc1OC (stereo unspecified) | 50 | n
COC(=O)c1ccc(NC(=O)CSc2ccc(NC(=O)c3ccccc3F)nn2)cc1 | n | n
O=C(c1cccc(F)c1)c1coc2ccc(Cl)cc2c1=O | n | n
O=C(NCC1(CO)CC1)C12CC3CC(CC(C3)C1)C2 | n | n
COc1nc(Nc2cc(Cl)ccc2OC)nc(OC)n1 | n | n
CN(C)S(=O)(=O)c1ccc(C(=O)O)cc1 | n | n
O=C(CNCc1ccccc1)N1c2ccccc2Sc2ccc(Cl)cc21 | 97.2 | n
COCCCNC(=O)C1CCc2sc(C(=O)N3CCCC3)cc2C1 (stereo unspecified) | n | n
CC(=O)Nc1ccccc1NC(=O)COc1ccccc1 | n | n
NNc1nnc(-c2ccccc2)c2ccccc12 | 67.6 | n
CN(C)c1cccc(C(=O)N2CCC(CCOc3ccccc3F)CC2)c1 | 95 | n
COc1ccc(C(=O)OC2CCC3(C)C4CCC5C6(O)C(O)C(O)C7C(CN8CC(C)CCC8C7(C)O)C6CC53OC24O)cc1OC (stereo unspecified) | x | n
CCc1ccc(NC(=O)c2cc3c(CO)cnc(C)c3oc2=Nc2ccc(OC)cc2OC)cc1 | n | 57
O=C(Nc1cc(-c2cccs2)nn1CCO)C1c2ccccc2Oc2ccccc21 | 57.8 | n
CC1(C)CC(=O)C2=C(C1)OC(N)=C(C#N)C2c1cn(-c2ccccc2)nc1-c1ccc(Cl)cc1 (stereo unspecified) | 100 | n
COc1ccc(OC)c(NC(=O)C2CCN(c3nnc(-c4ccc(C)cc4)o3)CC2)c1 | n | n
CN(C)c1nc2cc(C(=O)NCC3CC3)sc2n1-c1ccccc1 | n | n
COc1cccc(/C=C2\C(=O)Nc3ccc(Br)cc32)c1OC | 89 | n
O=C(NCCc1ccccc1)C(=O)Nc1ccc(Cl)c(C(F)(F)F)c1 | n | n
CCOC(=O)c1ccc(NS(=O)(=O)c2ccc3[nH]c4c(c3c2)CCCC4)cc1 | 87 | n
Cc1nc(-c2ccncc2)nc2c1CCC(=O)N2CCC1=CCCCC1 | n | n
CCOc1cc(/C=C2\SC(=Nc3ccccc3)NC2=O)cc(Br)c1O | 86 | n
O=c1c2ccccc2c(-c2cccs2)nn1CCc1ccccc1 | n | n
SMILES | mHTT CaM bind | Pf apPOL block
CC(C)CC(=O)N1CCCC(c2ccnc(Nc3ccccc3)n2)C1 (stereo unspecified) | 70.8 | n
O=[N+]([O-])C(=C1SCCCS1)C(=C(Cl)Cl)N1CCOCC1 | n | n
O=C1OC(c2ccccc2Br)=N/C1=C\c1cccc(Br)c1 | n | n
Cc1ccccc1NC(=O)N1CCOc2ccccc21 | n | n
O=S(=O)(Nc1cccc(F)c1)c1ccc2nc(-c3ccccc3)[nH]c2c1 | n | n
Oc1ccc(/C=N/Nc2nn[nH]n2)cc1O | n | x
Cc1ccc(Cl)cc1NC(=O)N1CCCC(C)(C(=O)NCc2ccc(F)cc2)C1 (stereo unspecified) | n | n
Cc1ccccc1C1CCCN1C(=O)Cc1ccc(Cl)cc1 (stereo unspecified) | 58 | n
O=C(CCS(=O)(=O)Cc1ccccc1F)NCc1ccc(F)cc1 | n | n
O=[N+]([O-])c1ccc(CN2CCN(C3CC4CCC3C4)CC2)cc1 (stereo unspecified) | n | n
Cc1ccc(S(=O)(=O)N2CCC(=O)N([C@H](COCc3cccc(C)c3)C(C)C)CC2)cc1 | n | n
O=C(Cc1csc(NC(=O)c2cnccn2)n1)Nc1cccc(C(F)(F)F)c1 | 84 | n
CCn1c(=O)c(NCCCN2CCCc3ccccc32)nc2ccncc21 | 66.7 | n
COc1ccc(NC(=O)CN2C(=O)C(c3ccc(Cl)cc3)=NC2(C)C)cc1OC | n | n
Cc1ccc(-c2csc(=Nc3ccccc3)n2CCCN(C)C)cc1 | 73 | n
C=CCSc1nnc2c(n1)OC(c1ccc(OCC)c(OC)c1)N(C(C)=O)c1ccccc1-2 (stereo unspecified) | n | n
CC(=O)N1CCCN(C2=Nc3ccc(C)cc3Oc3ccccc32)CC1 | 54 | n
CCCCN(CC)C(=O)CSc1nc2n[nH]c(C)c2c(=N)n1-c1cccc(C)c1 | n | n
CCN1CN(C2CCCCC2)CNC1=S | n | x
CC(C)C(=O)NC(c1cccc([N+](=O)[O-])c1)c1ccc2cccnc2c1O (stereo unspecified) | 100 | n
CCN(Cc1ccccc1)S(=O)(=O)c1ccccc1Br | n | n
COc1ccc(OC)c(NC(=O)CCS(=O)(=O)c2ccc(Br)cc2)c1 | n | n
NCC(=O)c1cccs1 | n | x
Cc1ccc(C2C(C#N)=C(N)OC3=C2C(=O)CCC3)o1 (stereo unspecified) | n | n
CCCCC[C@@H](C)N1C[C@H](COCc2ccccc2)Oc2cc(N3CC[C@@H](O)C3)ccc2S1(=O)=O | 58 | n
SMILES | mHTT CaM bind | Pf apPOL block
Cc1ccc2oc(-c3cc(NC(=O)c4ccccc4C)ccc3O)nc2c1 | n | n
CCCC(=O)N1CC(c2nc(-c3ccc(F)cc3)no2)C2(CCOCC2)C1 (stereo unspecified) | n | n
Cc1sc(C(=O)N2CCCC2)c2ncnc(NCc3ccc(F)c(Cl)c3)c12 | 100 | n
O=C(c1ccc2ccccc2n1)N1CCC(CCOc2ccccc2)CC1 | n | n
Nc1ccc2c(c1)C1C=CCC1C(c1ccc([N+](=O)[O-])cc1)N2 (stereo unspecified) | 98 | n
Cc1ccc(C(=O)O)cc1-c1ccc(/C=C2/NC(=O)NC2=O)o1 | n | n
COc1ccc(C(NC(C)=O)c2cc(Cl)c3cccnc3c2O)cc1OC (stereo unspecified) | 100! | n
CCCCC[C@H](C)N1C[C@H](COCc2ccccc2)Oc2cc(N3CCC[C@@H]3CO)ccc2S1(=O)=O | n | n
CC(C)N1Cc2cc(C(=O)NCCCc3ccccc3)sc2C1 | n | n
Cc1ccc(NC(=O)NCC2CCN(Cc3ccccc3F)CC2)cc1C | n | n
N#CC1=C(S)NC(O)(c2ccccc2)C([n+]2cccc3cc(Cl)ccc32)C1c1cccnc1 (stereo unspecified) | 59.0 | n

Compound activity from PubChem.
